# Test results from ChEMBL document CHEMBL3988442, “University of Dundee, Small-Polar-MMV Screening Library” (2021).
# Hit rate of the full screen: of about 48,000 compounds, about 13,000 (27%) showed an effect of 50% or more. The list shows a part of the results.
# System: Wolbachia pipientis
# Assay: Anti-Wolbachia Cell-Based Screen
# Type: functional
# Parameters: scale not given: in the data most compounds retested in dose-response had high values
# Settings: 5 µM
row,SMILES,Percent Effect
1,CC(=O)NCc1nn(C)c2c1CN(Cc1ccsc1)C2.O=C(O)C(F)(F)F,-1.224%
2,O=C(c1cnccn1)N1CCc2onc(CN3CCCC3)c2C1,10.5%
3,CCc1nc(CN2CCc3c(ncn3C3CC3)C2)cs1,49.69%
4,Cn1c(CN2CCOCC2)nnc1C1CCCN(CC(N)=O)C1 (stereo not drawn),-18.54%
5,O=C(Nc1ccnc(OC2CCOC2)c1)c1cccs1 (stereo not drawn),-9.418%
6,COc1cccc(Nc2nc(C3CCNCC3)c3sc(C)c(C)n23)c1.Cl,130.3%
7,Cn1nc(C2CCCN(C(=O)Cc3ccsc3)C2)c2nccnc21 (stereo not drawn),-16.9%
8,CC(=O)Nc1nc(CN2CCn3c(nnc3C3CC3)C2)cs1,-1.677%
9,CCOc1ccc(C(=O)CCC(=O)NCCc2nncn2CC)cc1C,-15.05%
10,Cn1ncc2c1CN(Cc1cccnc1)CC2COCC1CC1.O=C(O)C(F)(F)F.O=C(O)C(F)(F)F.O=C(O)C(F)(F)F (stereo not drawn),2.893%
11,O=C(c1ccc(Cl)cc1)N1CCn2c(nn(-c3ccncc3)c2=O)C1,118.8%
12,Cc1nc(C)n(CC2CCCN(Cc3ccc(F)cc3C#N)C2)n1 (stereo not drawn),96.96%
13,CCOc1ccccc1OC1CCN(C(=O)c2nc(=O)[nH][nH]2)CC1,-16.56%
14,OCC(O)CN(CCN1CCOCC1)Cc1ccco1 (stereo not drawn),99.07%
15,CC(CC(=O)O)CC(=O)Nc1sc2c(c1C(N)=O)CCc1ccccc1-2 (stereo not drawn),127.8%
16,CC(C)Cc1cc(CNc2nc(-c3cccnc3)nc3c2CNC3)no1,13.84%
17,COCCOc1ccccc1C(=O)Nc1c(C)cnn1CC1CC1,0.1744%
18,CCN1Cc2cc(F)ccc2N(C(C)=O)CCC1=O,105.8%
19,COc1ccc(NC(=O)N2CCC(CSC)C2)cc1C (stereo not drawn),-50.59%
20,Cn1nnc2c1CCN(C(C(=O)N1CCCCC1)c1ccccc1)C2 (stereo not drawn),4.107%
21,Fc1ccc(CNC2CCN(CCc3ccncc3)CC2)cc1F,-3.888%
22,COC(=O)N1CC(C)=C(C)CN1C(=O)Nc1ccc(Cl)cc1,87.33%
23,NC(=O)N1CC[C@H](O)[C@@H]1Cc1ccccc1,106.8%
24,COc1ccccc1S(=O)(=O)CCOC(C)C,8.609%

row,SMILES,Percent Effect
1,Cn1cc(CN2CCn3cc(CNC(=O)C4CCC4)nc3C2)cn1.O=C(O)C(F)(F)F,18.03%
2,CCC(=O)N1CCN(C(=O)NCc2c(C)cc(C)cc2C)CC1,2.244%
3,CC(C)NC(=O)N1CCC(n2ccc(C(F)(F)F)n2)CC1,-15.91%
4,COCCN(Cc1ccc(OC)nc1)Cc1cccs1,6.12%
5,COc1ccc(-c2nnc(C(C)N3CCOC(C)(C)C3)o2)cc1 (stereo not drawn),-4.024%
6,COCCN1CCN(CCCS(=O)(=O)c2ccccc2)CC1C (stereo not drawn),8.957%
7,COc1ccc(Cl)cc1NCC(=O)N(Cc1cccnc1)C1CC1,0.4709%
8,Cc1ccc(CN2CCn3c(CN4CCN(C)CC4)cnc3C2C)s1.O=C(O)C(F)(F)F.O=C(O)C(F)(F)F.O=C(O)C(F)(F)F (stereo not drawn),98.84%
9,COCCn1cc(C(=O)N2CCCC(n3cncn3)C2)ccc1=O (stereo not drawn),-8.291%
10,Cc1ccc(S(=O)(=O)N2CCN(Cc3ccncc3)CC2)c(Cl)c1,109.7%
11,CN(CC1CCC1)C(=O)c1ccc(-c2nc(C3CC3)n[nH]2)cc1,0.7414%
12,COCCn1cc2c(n1)C(CNCc1ccc(F)cc1)OCC2.O=C(O)C(F)(F)F.O=C(O)C(F)(F)F (stereo not drawn),10.33%
13,CCO[C@H]1CN(C(=O)c2ccc3c(c2)OCO3)[C@@H]2COC[C@H]12,0.5362%
14,Cc1ccc(OCC(O)CN2CCC(Cn3cc(C)cn3)CC2)cc1 (stereo not drawn),122.4%
15,COCCn1cnc2ccc(NC(=O)c3ccc(OC)cc3)cc2c1=O,162.9%
16,COc1ccc(N2CCCC3(C2)CN(c2nncs2)CCO3)cc1 (stereo not drawn),-4.383%
17,CCO[C@@H]1C[C@H]2CN(S(=O)(=O)c3cccs3)CCN2C1.O=C(O)C(F)(F)F,-4.424%
18,COCCn1ccnc1-c1cc(CN2CCCCC2)cs1,-8.994%
19,COCC(NC(=O)c1cnn(C)c1)c1cccc(C(F)(F)F)c1 (stereo not drawn),-8.704%
20,Cc1cc(-c2cccnc2)nc(C2CCCN2S(C)(=O)=O)n1 (stereo not drawn),97.49%
21,NC(=O)C1(c2cnccn2)CCCN1Cc1ccncc1 (stereo not drawn),100.7%
22,c1c(CN2CCCCC2)nc2n1CCN(CC1CC1)C2,5.412%
23,OCc1csc(N2CCN(Cc3cccc(F)c3)CC2)n1,-8.687%
24,Cc1cnc(C(=O)N2CCCC(c3nccn3Cc3cscn3)C2)cn1 (stereo not drawn),3.931%

row,SMILES,Percent Effect
1,O=C(CNC(=O)C1CC1)NCC(F)(F)F,-16.51%
2,NC(=O)NC(CC(=O)N1CCc2sccc2C1)c1cccc(Br)c1 (stereo not drawn),93.59%
3,Cc1cc(C(=O)N2CCCCC2)ccc1NS(C)(=O)=O,-18.21%
4,COCCOCC(=O)N1C[C@H]2CC[C@@H]1CN(C1Cc3ccccc3C1)C2,11.56%
5,CN(CC1CCCCO1)c1nc2c(cc1C(N)=O)CCC2 (stereo not drawn),-5.698%
6,COc1ccc(C)cc1CN(Cc1nc(C)c(C)o1)C1CCN(C)C1 (stereo not drawn),-12.97%
7,CC(O)c1cn(CC2CCN(C(=O)CN(C)C(C)C)CC2)nn1 (stereo not drawn),-14.32%
8,CCOc1cccc(CNC(=O)CN2CCC3(CCOC3)C2)c1 (stereo not drawn),-4.928%
9,CCC1CN(C(=O)c2ccccc2C(C)=O)CCN1C(C)C (stereo not drawn),1.877%
10,Cn1cc(C(=O)CC2CCCN2C(=O)c2ccn3ccnc3c2)cn1 (stereo not drawn),8.483%
11,CCN1CC2(CC1=O)CN(C(C)=O)CCN(S(=O)(=O)CC)C2 (stereo not drawn),-5.362%
12,Cc1cccc(CNC[C@H]2Cn3ccnc3CO2)n1,-11.54%
13,CCN1CCN(C2CCN(Cc3nc4ccccc4o3)CC2)C1=O,-0.2621%
14,CNc1cc(C)nc(C2CN(Cc3cc[nH]n3)CCO2)c1 (stereo not drawn),-11.69%
15,CC1CN(Cc2noc(C3CC3)n2)CCN1Cc1nccn1C (stereo not drawn),-7.382%
16,O=C(c1cnc(-c2ccco2)s1)N1CCCC1Cn1cccn1 (stereo not drawn),-5.367%
17,COc1ccc(Cc2noc(C3=NN(C)C(=O)CC3)n2)cc1OC,-17.82%
18,COc1ccc(NC(=O)CSC(F)(F)F)cn1,1.311%
19,Cc1ccc(C2COCCN2C(=O)c2ccc(N(C)C)cc2)o1 (stereo not drawn),16.04%
20,CCc1nc(-c2cncnc2C2CCCNC2)no1.Cl (stereo not drawn),115.3%
21,O=C(NC1CC1)N1CC[C@@H](O)[C@@H]1Cc1ccccc1,101.4%
22,CCSc1cc(C(=O)NC(C)c2cccc(N3CCOC3=O)c2)ccn1 (stereo not drawn),-4.217%
23,COCc1ncn(Cc2nc(-c3ccc(OC)c(OC)c3)oc2C)n1,7.274%
24,COCC1CC2(CCN(C(=O)c3ccc(F)cc3C)CC2)CO1 (stereo not drawn),14.78%

row,SMILES,Percent Effect
1,O=C1CC(c2cccnc2)C2(CCN(C(=O)N3CCOCC3)CC2)N1 (stereo not drawn),18.29%
2,Cc1nn(C2CCCC2)c2nc(C(C)(C)CN3CCN(C)CC3)[nH]c12,98.14%
3,Cc1c(C(=O)N(C)c2ccccc2)cccc1N(C)S(C)(=O)=O,104.7%
4,Cc1nc(COc2ccc(OCC(N)=O)cc2)oc1C,23.22%
5,CCN1CCN(CCC(=O)NC2CC(c3cccc(Cl)c3)C2)CC1 (stereo not drawn),-7.949%
6,CCCn1cnnc1CNC(=O)CC1C(=O)NCCN1C(C)C (stereo not drawn),-4.75%
7,Cn1nc(CNC(=O)C2CCCC2)cc1C1CC1,-4.336%
8,CCOc1ccc(N(CCC#N)C(=O)c2ccc(SC)nc2)cc1,-11.41%
9,CNc1cc2c(nn1)CCN(C(=O)c1ccoc1)C2,3.239%
10,Cc1ccc2c(n1)N(CCn1cccn1)CCN(S(C)(=O)=O)C2.O=C(O)C(F)(F)F,91.26%
11,O=C(C1CC(=O)N(C2CC2)C1)N1CCC(Oc2ccccc2Cl)CC1 (stereo not drawn),2.803%
12,CCN(CC)C(=O)CCCNC(=O)Cc1nc(-c2ccco2)oc1C,-23.46%
13,O=C(NCc1cccc(C(F)(F)F)c1)C(c1cccnc1)N1CCCC1 (stereo not drawn),-10.57%
14,Cc1cnc(CNC(=O)NC2CCCN(c3ccccc3F)C2)s1 (stereo not drawn),-4.354%
15,Cc1occc1C(=O)Nc1ccc(C(=O)NC[C@H]2CCCN2)cc1,-11.64%
16,CC(NC(=O)CCc1cccs1)c1nnc2n1CCC2 (stereo not drawn),-2.805%
17,O=C(CN1CC(n2cccn2)C1)NCCCc1ccccc1,-6.652%
18,Cc1ccc(Cl)c(CN2CCN(C)C(C(=O)O)C2)c1F (stereo not drawn),102.6%
19,CN(Cc1nc2ccccc2s1)C1CCCN(c2cccnn2)C1 (stereo not drawn),143.8%
20,COc1ncccc1NC(=O)NCC1CCS(=O)(=O)C1 (stereo not drawn),-8.215%
21,Cc1cc(C)n2nc(C(=O)N3CCCC4(CNC(=O)O4)C3)cc2n1 (stereo not drawn),1.638%
